This is an account of results in ChEMBL document CHEMBL3988442, “University of Dundee, Small-Polar-MMV Screening Library” (2021).

The test system of the experiment is Leishmania donovani. Briefly: Leishmania intramacrophage assay. Also on record: scale not given: in the data most compounds retested in dose-response had high values. In kind it is functional, organism-based.

In all, about 69,000 compounds went through this assay and about 1,000 (1.4%) showed an effect of 50% or more. What follows is part of a selection rich in strong results, with near analogues and random picks from the rest.

With `CCc1ccc(CNCC2CCN(CCO)CC2)cc1`, the “Percent Effect” value (30.3 µM, […]) came to 73.93%.

On to `CS(=O)(=O)c1ccc(CNCC2CCN(CCO)CC2)cc1`, for which, for the setting “30 µM, 30.03 µM”, the “Percent Effect” value is listed as 7.016%.

With `N#Cc1ccc(CNCC2CCN(CCO)CC2)cc1`, for the setting “30 µM, 30.03 µM”, the “Percent Effect” value is 18.87%.

`OCCN1CCC(CNCc2ccc(N3CCCCC3)cc2)CC1`: the “Percent Effect” value (30.3 µM, […]) stood at 79.78%.

For the compound `Cc1ccc(CNCC2CCN(CCO)CC2)cc1`, the “Percent Effect” value (30.3 µM, […]) is given as -12.85%.

Regarding `OCCN1CCC(CNCc2cn(-c3ccccc3)nn2)CC1`, the “Percent Effect” value (30.3 µM, […]) is listed as -6.29%.

For `NC(=O)c1ccc(CNCC2CCN(CCO)CC2)cc1`, for the setting “30.3 µM, […]”, the “Percent Effect” value is reported as -0.3402%.

On to `OCCN1CCC(CNCc2ccc(Br)cc2)CC1`, for which, under “30.3 µM, […]”, the “Percent Effect” value is on record as 77.88%.

Regarding `Cc1ncccc1CNCC1CCN(CCO)CC1`, for the setting “30 µM”, the “Percent Effect” value came out at 29.11%.

Consider `Cn1cc(CC2CC(=O)N(Cc3ccccc3OC(F)F)C2=O)cn1` (stereo not given), for which, for the setting “30.3 µM, […]”, the “Percent Effect” value is 7.915%.

Turning to `Cl.NC1CCN(C(=O)c2c(F)cccc2Br)CC1`, the “Percent Effect” value (30.3 µM, […]) is reported as 2.162%.

Turning to `COc1ccc([C@@H]2CN(c3cnccn3)C[C@H]2N(C)C)cc1`, the “Percent Effect” value (30.3 µM, […]) is reported as -8.819%.

As to `CC(C)Cn1cc(NC(=O)NC(C)(C)c2nccs2)cn1`, the “Percent Effect” value (30.3 µM, […]) is -3.295%.

With `CCN(CC1CN(Cc2nccn2CC)CCO1)c1cccnn1` (stereo not given), the “Percent Effect” value (30.3 µM, […]) amounted to 7.569%.

In the case of `CCS(=O)(=O)N1CCC(NC(=O)c2cc(C(C)C)ccc2O)CC1`, for the setting “30 µM”, the “Percent Effect” value came to 11.27%.

Take `CC(=O)N1CCC1c1cc(N2CCNC(=O)C2)nc(C)n1` (stereo not given): under “30.3 µM, […]”, the “Percent Effect” value came to 23.92%.

On to `Cc1cnc(CN2CCCC(c3cc(C(N)=O)[nH]n3)C2)o1` (stereo not given), for which, for the setting “30 µM, 30.03 µM”, the “Percent Effect” value was 5%.

Consider `c1ccc(-c2nnc(CN3CCOC(Cn4cccn4)C3)o2)cc1` (stereo not given), for which the “Percent Effect” value (30 µM) is 14.93%.

As for `Cn1ncc2c1CN(Cc1ccccc1F)CC2COCC1CC1.O=C(O)C(F)(F)F.O=C(O)C(F)(F)F` (stereo not given), for the setting “30.3 µM, […]”, the “Percent Effect” value came out at 24.46%.

Turning to `Cn1ncc2c1CN(Cc1cccnc1)CC2COCC1CC1.O=C(O)C(F)(F)F.O=C(O)C(F)(F)F.O=C(O)C(F)(F)F` (stereo not given), for the setting “30 µM, 30.03 µM”, the “Percent Effect” value is reported as 26.28%.

`Cc1ccc(CN2Cc3nnn(C)c3C(COCC3CC3)C2)s1.O=C(O)C(F)(F)F` (stereo not given): the “Percent Effect” value (30.3 µM, […]) is reported as 19.91%.

In the case of `Cn1cc(CN2Cc3c(cnn3C)C(COCC3CC3)C2)cn1.O=C(O)C(F)(F)F.O=C(O)C(F)(F)F` (stereo not given), under “30.3 µM, […]”, the “Percent Effect” value is -2.121%.

For `Cn1ncc2c1CN(Cc1ccc(F)cc1)CC2COCC1CC1.O=C(O)C(F)(F)F.O=C(O)C(F)(F)F` (stereo not given), for the setting “30.3 µM, […]”, the “Percent Effect” value was 51.09%.

For `Cc1ccc(CN2Cc3c(cnn3C)C(COCC3CC3)C2)s1` (stereo not given), where the note is “30.3 µM, […]”, the “Percent Effect” value came out at 92.44%.

Turning to `CNC(=O)[C@H]1C[C@@H]2CN(S(=O)(=O)c3ccc(C)cc3)C[C@@H]2N1C.O=C(O)C(F)(F)F`, the “Percent Effect” value (30.3 µM, […]) came out at 7.67%.

For the compound `CC(=O)Nc1nc(-c2ccc(F)cc2)c[nH]1`, for the setting “30.3 µM, […]”, the “Percent Effect” value was -6.024%.

Turning to `NCCC(=O)N1CCC2(CC1)CN(C(=O)Cc1ccc(Cl)cc1)CCO2`, the “Percent Effect” value (30.3 µM, […]) is on record as -0.5643%.

As to `CN1CC(=O)N(c2ccsc2)CC12CCN(S(C)(=O)=O)C2.O=C(O)C(F)(F)F` (stereo not given), where the note is “30 µM, 30.03 µM”, the “Percent Effect” value is given as 2.434%.

With `COCCN1C[C@H]2[C@@H](C1)N(Cc1ccc(C)o1)CC[C@H]2OC`, the “Percent Effect” value (30 µM, 30.03 µM) was 22.66%.

As for `COCCN1C[C@@H]2[C@@H](OC)CCN(Cc3ccc(C)o3)[C@@H]2C1.O=C(O)C(F)(F)F.O=C(O)C(F)(F)F`, the “Percent Effect” value (30.3 µM, […]) was 53%.

Consider `COCCN1C[C@@H]2[C@@H](OC)CCN(Cc3ccco3)[C@@H]2C1.O=C(O)C(F)(F)F.O=C(O)C(F)(F)F`, for which the “Percent Effect” value (30.3 µM, […]) was found to be 5.523%.

`CCC(CO)N(C/C(C)=C/c1ccco1)Cc1ccccn1` (stereo not given): the “Percent Effect” value (30.3 µM, […]) turned out to be 3.364%.

As to `CC(c1ccccn1)N(C)Cc1ccc(CCC(C)(C)O)cc1` (stereo not given), under “30.3 µM, […]”, the “Percent Effect” value came to 34.83%.

With `C/C(=C\c1ccco1)CN(C)C(C)c1ccccn1` (stereo not given), the “Percent Effect” value (30.3 µM, […]) is recorded as 72.9%.

As for `O=C(c1cscn1)N1CCCCC1c1nc2cc(F)ccc2[nH]1` (stereo not given), for the setting “30.3 µM, […]”, the “Percent Effect” value is 28.33%.

As to `CCS(=O)(=O)NCCCNCc1c(C)nn(C)c1N(C)C`, the “Percent Effect” value (30 µM) is -21.2%.

For the compound `O=C(O)C(F)(F)F.O=C1CC(c2ccccc2)C2(CCN(CC3CC3)CC2)N1` (stereo not given), the “Percent Effect” value (30 µM, 30.03 µM) is reported as 17.34%.

For `CCc1nc(C2CCCN2C(=O)Cc2cccs2)no1` (stereo not given), the “Percent Effect” value (30 µM) is listed as 2.577%.

For the compound `Cc1cc(S(=O)(=O)NCC(C)(C)N)c(F)cc1F.Cl`, where the note is “30.3 µM, […]”, the “Percent Effect” value was found to be 25.52%.

With `CCOc1nc2cnccc2n(CC(=O)NCc2ccco2)c1=O`, the “Percent Effect” value (30.3 µM, […]) is -11.31%.

Regarding `CCCc1nc(NCCCOCC)c2c(n1)c(C)nn2CC`, the “Percent Effect” value (30.3 µM, […]) turned out to be 51.09%.

Turning to `CCn1nc(C)c2nc(C)nc(NCCc3ccccc3)c21`, for the setting “30.3 µM, […]”, the “Percent Effect” value is reported as 36.57%.

For the compound `CCc1nc(NCCCn2cccn2)c2c(n1)c(C)nn2CC`, under “30.3 µM, […]”, the “Percent Effect” value is on record as -48.93%.

In the case of `CCCc1nc(NCCOC)c2c(n1)c(C)nn2CC`, the “Percent Effect” value (30.3 µM, […]) is listed as 9.64%.

Turning to `CCCc1nc(NCCCOC)c2c(n1)c(C)nn2CC`, the “Percent Effect” value (30.3 µM, […]) was -43.63%.

For the compound `CCCc1nc(NCCCO)c2c(n1)c(C)nn2CC`, the “Percent Effect” value (30 µM, 30.03 µM) worked out at 3.921%.

On to `CCCc1nc(NCCc2ccccc2)c2c(n1)c(C)nn2CC`, for which the “Percent Effect” value (30.3 µM, […]) is 98.89%.

With `CCCc1nc(NCCCn2cccn2)c2c(n1)c(C)nn2CC`, the “Percent Effect” value (30.3 µM, […]) worked out at 56.39%.

For `CCn1nc(C)c2nc(C)nc(NCCCn3cccn3)c21`, the “Percent Effect” value (30.3 µM, […]) was -10.11%.

Consider `CCCNC(=O)CSCc1ccc(S(=O)(=O)N(C)C)o1`, for which the “Percent Effect” value (30.3 µM, […]) came to 6.939%.
